SW480 rereplic – inducers of DNA re-replication in SW480 colon cancer cells. SW480 DNA re-replication, Hoechst DNA content imaging, 48 h. 1.8% of 340,000 active. Potency, µM (highest dose often 46.1 µM), for the others: at the top dose re-replication activation, usual class: activators; further: potency means the concentration at half of the fitted maximal effect; % of control where 0% means no effect; nearly all actives have a fitted effect of over 55% in size
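Compounds, transferred as 23 nL by pin tool, were incubated with cells for 48 hr; DNA content per nucleus was then quantified by Hoechst staining and fluorescence plate imaging.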
S-ASM inh – inhibitors of human secretory acid sphingomyelinase | P17405 | placental ASM, HMU-PC fluorogenic substrate, 60 min | Potency, µM (titrated, usually from 57.5 µM), for the others: top-dose activity change, negative = inhibition, usual class: inhibitors | 0.006% of 340,000 active; further: potency means the concentration at half of the fitted maximal effect
Target sequence (P17405 47-631 limits assumed): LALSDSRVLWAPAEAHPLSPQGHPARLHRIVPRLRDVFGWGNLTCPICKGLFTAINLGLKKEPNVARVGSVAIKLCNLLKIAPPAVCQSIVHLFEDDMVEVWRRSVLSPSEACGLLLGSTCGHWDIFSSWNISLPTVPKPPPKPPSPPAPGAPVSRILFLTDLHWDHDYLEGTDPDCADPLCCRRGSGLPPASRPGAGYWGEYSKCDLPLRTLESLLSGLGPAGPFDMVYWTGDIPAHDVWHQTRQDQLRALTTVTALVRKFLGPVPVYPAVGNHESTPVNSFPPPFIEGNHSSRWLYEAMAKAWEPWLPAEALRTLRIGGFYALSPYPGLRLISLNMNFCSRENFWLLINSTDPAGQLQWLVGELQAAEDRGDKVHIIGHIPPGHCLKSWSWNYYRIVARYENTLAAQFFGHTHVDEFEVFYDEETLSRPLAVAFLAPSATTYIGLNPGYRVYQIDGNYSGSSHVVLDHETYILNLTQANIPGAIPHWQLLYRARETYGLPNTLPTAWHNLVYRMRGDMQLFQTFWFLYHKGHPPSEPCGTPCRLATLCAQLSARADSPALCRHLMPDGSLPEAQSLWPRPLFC
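Steps: dispense placental human ASM, pin compound, wait 10 min at room temperature, add HMU-PC0 substrate at 9 uM final, incubate 60 min at 37 °C, add stop solution raising pH to 10, read fluorescence.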
KB-3-1 cytotox – kills parental KB-3-1 adenocarcinoma cells; KB-3-1 viability, CellTiter-Glo ATP luminescence, 72 h; Potency, µM (highest dose often 46.1 µM), hits mostly cytotoxic; 1.4% of 400,000 active; AID 1347075; further: potency means the concentration at half of the fitted maximal effect; on the % scale 0 is the no-effect control and ±100 the full control effect; nearly all actives have a fitted effect of over 60% in size
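Luminescent ATP read-out (CellTiter-Glo) measures survival of drug-naive KB-3-1 cells after 72 h compound exposure at 37 °C. Titration series was screened from lowest to highest concentration, with DMSO vehicle plates as background controls.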
KB-V1 cytotox – kills drug-selected multidrug resistant KB-V1 cells; 3.4% of 400,000 active; KB-V1 MDR cells viability, CellTiter-Glo, 72 h; Potency, µM (titrated, usually from 46.1 µM), most hits filed as cytotoxic; further: potency means the concentration at half of the fitted maximal effect; on the % scale 0 is the no-effect control and ±100 the full control effect; nearly all actives have a fitted effect of over 60% in size
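Cytotoxicity toward P-gp-expressing KB-V1 cells was determined as loss of CellTiter-Glo luminescence after 72 h at 37 degrees C. Compounds were tested in quantitative HTS format across a concentration range, with curves fitted to normalized data.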
MCF10A rereplic – inducers of DNA re-replication in MCF 10A breast cells; AID 624296; MCF 10A DNA re-replication, Hoechst nuclear intensity, 48 h; 2.9% of 350,000 active; Potency, µM (doses to about 46.1 µM), for the others: top-dose activity, positive = re-replication, usual class: activators; further: potency means the concentration at half of the fitted maximal effect; % of control where 0% means no effect; nearly all actives have a fitted effect of over 50% in size
Giardia killer – kills Giardia lamblia; Giardia lamblia trophozoite viability; activity change, % at 7.66 µM, hits read low; 0.15% of 340,000 active; AID 540267; in the data active means activity change below about -80%; inconclusive means between about -30% and that limit;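 further: parasites exposed to compound for two days anaerobically before the ATP read; on the % scale 0 is the no-effect control and ±100 the full control effect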
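Giardia lamblia trophozoites (100 cells/well) were incubated with compounds for 48 h at 37 deg C under anaerobic conditions. Viability was read as ATP content by one-step luminescence after 15-30 min at room temperature.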
* marks the source's active call; other numbers are inactive results; i = inactive; ? = inconclusive; . = no result shown; ! = not confirmed by another sample. Hits are enriched below; roughly 6.9% of the tested compounds scored in any of these assays. Unless noted, the call rests on the fitted dose curve; in most records, active means well fitted curve in the direction sought with a large enough effect; inconclusive means small, poorly fitted or top-dose-only effect, or another doubt; inactive means no such curve, though single readings can be large; an effect the other way counts as inactive or inconclusive.

SMILES	SW480 rereplic	S-ASM inh	KB-3-1 cytotox	KB-V1 cytotox	MCF10A rereplic	Giardia killer
Cc1ccc(C)c(Cn2c(=O)n(CCCC(=O)NCc3ccco3)c(=O)c3sccc32)c1	?	-3%	5.8µM*	?	13µM*	-2
Cc1ccc2c(CSc3nc4ccccc4c(=O)n3CCCO)cc(=O)oc2c1C	-1%	-18%	i	i	?	7
O=C(c1ccccc1)c1cnc(Nc2ccccc2Cl)s1	22%	69%	i	13µM*	?	1
CC1(C(=O)Nc2ccc3c(c2)OCO3)Cc2c(-c3ccc4c(c3)OCO4)ccnc2O1 (centres undefined)	.	.	5.2µM*	?	.	.
Cn1c(CCN2CCOCC2)nc2cc(NC(=O)COc3ccc([N+](=O)[O-])cc3)ccc21	26%	-1%	i	i	9%	-7
Cc1cccc(C)c1OCc1cc(C(=O)N2CC3C[C@@H]4CC2C[C@H](C3)C4)no1	1%	-5%	i	?	18µM*	2
COCCOC(=O)c1[nH]c2c(c1C)C(=O)CC(c1ccc(OC)c(OC)c1)C2 (centres undefined)	-4%	5%	i	i	8%	-5
O=C(Cn1c(=O)ccc2cc(S(=O)(=O)N3CCCC3)ccc21)Nc1ccccc1	.	.	i	i	.	.
Cc1cccc(Nc2nnc(SCC(O)=C(C#N)c3nc4ccccc4[nH]3)s2)c1	25%	20%	i	i	15µM*	-6
c1ccc(CCN2CCN(c3ncnc4c3cnn4-c3ccccc3)CC2)cc1	-7%	-2%	?	i	?	-17
N#C/C(=C\c1cn(Cc2ccc(F)cc2)c2ccccc12)C(=O)NCc1ccco1	?	7%	i	i	-1%	-8
CN(CC(=O)O)c1ccc(/C=C2\C=Cc3ccccc32)cc1	.	.	i	i	.	.
CC(C)OC(=O)C(C(=O)C(F)(F)F)c1cc(NS(=O)(=O)c2ccc3c4c(cccc24)C(=O)N3)ccc1O (centres undefined)	.	.	i	?	.	.
COc1ccc(C(CNC(=O)Cc2ccc(-c3ccccc3)cc2)N(C)C)cc1 (centres undefined)	18µM*	4%	i	i	?	6
Fc1ccc(-c2cc(-c3ccccc3)nc(-n3cccn3)n2)cc1	3%	-7%	i	i	18µM*	-19
COc1ccc(NC(=O)c2cc(C3CCCCN3S(=O)(=O)c3ccc(C#N)cc3)on2)c(C)c1 (centres undefined)	.	.	i	i	.	.
Cc1cc(C)c(C#N)c(SCc2ccccc2[N+](=O)[O-])n1	1%	-6%	i	23µM*	13%	-3
CN(C)S(=O)(=O)c1cccc(NC(=S)Nc2cc(Cl)cc(Cl)c2)c1	-6%	-3%	?	18µM*	20%	-11
CC(C)OCCCn1c(SCc2cccc(Br)c2)nc2c(sc3ccccc32)c1=O	.	.	i	i	.	.
Cn1ncc2ccc(-c3ccc4ncnc(NCc5cccs5)c4c3)cc21	.	.	?	i	.	.
COCCn1c(=O)[nH]c2cc(C(=O)N3CCN(c4ccccc4OC)CC3)ccc2c1=O	-4%	19%	i	i	-3%	-11
Cc1nc2ncnn2c(C)c1CCC(=O)N1CCc2ccccc21	-12%	4%	i	?	-1%	14
CCOc1ccc(CCNC(=O)CSc2nnnn2-c2ccccc2Cl)cc1OCC	.	.	i	?	.	.
CCOc1ccc(CCNCc2c(C(=O)O)c(C)n(Cc3ccccc3F)c2C)cc1	.	.	i	?	.	.
CCOC(=O)CCc1c(C)c2ccc(O)cc2oc1=O	-2%	i	i	i	-11%	13
SMILES	SW480 rereplic	S-ASM inh	KB-3-1 cytotox	KB-V1 cytotox	MCF10A rereplic	Giardia killer
COc1ccc(N(Cc2cccs2)C(=O)Nc2cccc(Cl)c2)cc1	.	.	i	i	.	.
CCOc1ccc(Cl)cc1C1CC(=O)Nc2cc(OC)c(OC)c(OC)c21 (centres undefined)	.	.	i	i	.	.
Cc1ccnc(NC(=O)c2cc(-c3ccc(Cl)s3)nc3ccccc23)c1	-295%	198%	i	i	?	16
Cc1ccc(S(=O)(=O)Cc2ccc(C(=O)N3CCN(c4cccc(C)c4C)CC3)o2)cc1	2.6µM*	-7%	i	2.9µM*!	?	-21
CCOc1ccccc1OCC(=O)N/N=C(\C)Cc1ccc(OC)cc1	8.2µM*	0%	?	?	?	4
CCOC(=O)N1CCN(C(=O)CCc2ccccc2)CC1	-9%	1%	i	i	-10%	9
CCOC(=O)N1CCN(S(=O)(=O)c2ccc(F)c(C(=O)Nc3ccc(C(C)C)cc3)c2)CC1	8%	-7%	i	6.5µM*	18%	16
Cc1ccc(C)c(OCC(=O)NCCNC(=O)COc2cc(C)ccc2C)c1	-3%	-1%	i	18µM*	19%	-1
O=C(Nc1ccccc1Cl)C1CCN(c2nc3ccccc3nc2C(F)(F)F)CC1	.	.	i	i	.	.
COC(C(=O)NC1CCCCCCC1)c1ccccc1 (centres undefined)	-72%	4%	i	18µM*	0%	14
CC(C)n1c(O)c(N=Nc2ccc(Cl)nn2)c2ccccc21	-4%	-5%	i	12µM*	0%	5
Cc1ccc(OCC(O)Cn2c(=N)n(CCN3CCCCC3)c3ccccc32)cc1 (centres undefined)	?	4%	21µM*	23µM*	?	-15
Cc1ccc(C(=O)N/C(=C\c2ccc(-c3ccccc3[N+](=O)[O-])o2)C(=O)NCCN(C)C)cc1	2.9µM*	-4%	i	?	-2%	8
CC(=O)NC[C@H]1O[C@@H](n2ccc(N)nc2=O)[C@H](O)[C@@H]1O	.	.	i	i	.	.
Cc1ccc(C)c(N2CCN(c3nc4c(S(=O)(=O)c5ccccc5)nnn4c4ccc(Cl)cc34)CC2)c1	.	.	i	?	.	.
CCOc1ccc(NC(=NCc2ccc3c(c2)OCO3)SC2CC(=O)N(c3ccccc3)C2=O)cc1 (centres undefined)	1%	-22%	i	i	?	11
CCc1ccc(C(=O)c2cn(CC(=O)NCCc3ccc(OC)c(OC)c3)c3nc(C)ccc3c2=O)cc1	.	.	i	i	.	.
Cc1ccc(-n2ncc(C(=O)N3CCC(c4ccccc4)C3)c2C2CCN(C(=O)OC(C)(C)C)CC2)cc1 (centres undefined)	.	.	i	i	.	.
CCC(=O)N1CCc2cc(S(=O)(=O)CCC(=O)NCc3ccco3)ccc21	?	0%	?	i	8.2µM*	4
